Where “and” joins values, the source holds several entries; their conditions need not be identical. Equal entries are not always repeated. In all, about 5,500 compounds went through this assay and about 2,000 (36%) were called active. About 18% were inconclusive and are not listed. No stated cut-off is given here; in the data, active means normalized growth mostly below about 0.91 (no sharp cut-off); inconclusive means no clear call, values can overlap the other calls; inactive means mostly above about 0.92. Some of the results follow.
Test: chemical genetic growth profiling, strain panel (AID 1159580);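 further: tested at 20 µM; growth read once vehicle control cultures reached saturation at 30 °C; 1 = growth at the plate median or of vehicle wells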
Settings: S. cerevisiae deletion strains, growth OD

Measured: normalized growth

CCN(CC)CCOc1ccc2c(c1)C(=O)c1cc(OCCN(CC)CC)ccc1-2
inactive: locus YAL013W, strain DEP1, stronger effect = lower value 1 | locus YAL021C, strain ccr4, stronger effect = lower value 0.962 | locus YAL026C, strain drs2, stronger effect = lower value 0.984 | locus YAL030W, strain snc1, stronger effect = lower value 1 | locus YBL061C, strain skt5, stronger effect = lower value 0.993 | locus YBR009C, strain hhf1, stronger effect = lower value 0.993 | locus YBR021W, strain FUR4, stronger effect = lower value 1.06 | locus YBR023C, strain chs3, stronger effect = lower value 0.98 | locus YBR171W, strain sec66, stronger effect = lower value 0.979 | locus YBR229C, strain ROT2, stronger effect = lower value 1 | locus YBR231C, strain swc5, stronger effect = lower value 0.974 | locus YBR279W, strain paf1, stronger effect = lower value 0.981 | locus YCL011C, strain gbp2, stronger effect = lower value 0.977 | locus YCL016C, strain dcc1, stronger effect = lower value 0.973 | locus YCL029C, strain bik1, stronger effect = lower value 0.975 | locus YCL061C, strain MRC1, stronger effect = lower value 0.981 | locus YCL069W, strain vba3, stronger effect = lower value 0.996 | locus YCR088W, strain abp1, stronger effect = lower value 0.984 | locus YDL005C, strain med2, stronger effect = lower value 0.966 | locus YDL035C, strain GPR1, stronger effect = lower value 0.991 | locus YDL040C, strain nat1, stronger effect = lower value 0.986 | locus YDL074C, strain BRE1, stronger effect = lower value 0.998 | locus YDL101C, strain DUN1, stronger effect = lower value 0.987 | locus YDL134C, strain PPH21, stronger effect = lower value 0.994 | locus YDL185W, strain tfp1, stronger effect = lower value 0.947 | locus YDL192W, strain arf1, stronger effect = lower value 0.984 | locus YDR001C, strain nth1, stronger effect = lower value 0.979 | locus YDR069C, strain doa4, stronger effect = lower value 0.96 | locus YDR101C, strain arx1, stronger effect = lower value 0.991 | locus YDR137W, strain rgp1, stronger effect = lower value 0.998 | locus YDR150W, strain NUM1, stronger effect = lower value 0.973 | locus YDR159W, strain sac3, stronger effect = lower value 1 | locus YDR162C, strain NBP2, stronger effect = lower value 1.02 | locus YDR195W, strain ref2 0.96 | locus YDR297W, strain sur2, stronger effect = lower value 0.997 | locus YDR318W, strain mcm21, stronger effect = lower value 0.98 | locus YDR334W, strain swr1, stronger effect = lower value 0.975 | locus YDR335W, strain msn5, stronger effect = lower value 0.989 | locus YDR388W, stronger effect = lower value 0.983 | locus YDR392W, strain spt3, stronger effect = lower value 0.807 | locus YDR502C, strain sam2, stronger effect = lower value 0.99 | locus YEL003W, strain gim4, stronger effect = lower value 0.99 | locus YEL037C, strain rad23, stronger effect = lower value 0.994 | locus YEL061C, strain CIN8 (second series), stronger effect = lower value 0.986 | locus YEL061C, strain CIN8, stronger effect = lower value 0.997 | locus YER015W, strain faa2, stronger effect = lower value 0.991 | locus YER016W, strain bim1, stronger effect = lower value 0.957 | locus YER110C, stronger effect = lower value 0.962 | locus YER111C, strain swi4, stronger effect = lower value 0.971 | locus YER155C, strain BEM2 (second series), stronger effect = lower value 0.937 | locus YER155C, strain BEM2, stronger effect = lower value 1 | locus YER167W, strain BCK2, stronger effect = lower value 0.982 | locus YFR010W, strain ubp6, stronger effect = lower value 0.992 | locus YGL078C, strain dbp3, stronger effect = lower value 0.98 | locus YGL086W, strain mad1, stronger effect = lower value 0.993 | locus YGL167C, strain pmr1, stronger effect = lower value 0.982 | locus YGL173C, strain kem1, stronger effect = lower value 0.978 | locus YGL227W, strain vid30, stronger effect = lower value 0.978 | locus YGL240W, strain doc1, stronger effect = lower value 0.983 | locus YGL248W, strain PDE1, stronger effect = lower value 1 | locus YGL253W, strain hxk2, stronger effect = lower value 0.983 | locus YGR078C, strain PAC10, stronger effect = lower value 0.996 | locus YGR135W, strain pre9, stronger effect = lower value 1.02 | locus YGR229C, strain SMI1, stronger effect = lower value 1.04 | locus YGR252W, strain gcn5, stronger effect = lower value 0.99 | locus YHR013C, strain ard1, stronger effect = lower value 0.933 | locus YHR027C, strain rpn1, stronger effect = lower value 0.979 | locus YHR030C, strain SLT2, stronger effect = lower value 0.977 and 0.988 | locus YHR079C, strain IRE1 (second series), stronger effect = lower value 0.989 | locus YHR079C, strain IRE1, stronger effect = lower value 0.977 | locus YHR094C, strain hxt1, stronger effect = lower value 0.972 | locus YHR129C, strain ARP1, stronger effect = lower value 0.998 | locus YHR142W, strain chs7, stronger effect = lower value 0.99 | locus YHR200W, strain rpn10, stronger effect = lower value 0.98 | locus YIL066C, strain RNR3, stronger effect = lower value 0.99 | locus YIL073C, strain SPO22, stronger effect = lower value 0.948 | locus YIL125W, strain kgd1, stronger effect = lower value 0.981 | locus YIR030C, strain dcg1, stronger effect = lower value 0.991 | locus YJL092W, strain hpr5, stronger effect = lower value 0.987 | locus YJL095W, strain BCK1 (second series), stronger effect = lower value 0.983 | locus YJL095W, strain BCK1, stronger effect = lower value 1 and 0.986 | locus YJL115W, strain asf1, stronger effect = lower value 0.98 | locus YJL129C, strain trk1, stronger effect = lower value 0.974 | locus YJL134W, strain LCB3, stronger effect = lower value 0.989 | locus YJL154C, strain vps35, stronger effect = lower value 0.979 | locus YJL164C, strain tpk1, stronger effect = lower value 0.993 | locus YJL166W, strain qcr8, stronger effect = lower value 0.984 | locus YJL168C, strain set2, stronger effect = lower value 0.983 | locus YJL187C, strain SWE1 (second series), stronger effect = lower value 0.983 | locus YJL187C, strain SWE1, stronger effect = lower value 0.981 | locus YJR043C, strain POL32, stronger effect = lower value 1.01 | locus YJR066W, strain TOR1, stronger effect = lower value 0.965

Reference: PubChem BioAssay AID1159580 (chemical genetic matrix, 2015)
